Reference: PubChem BioAssay (NCATS)
Records with an inconclusive call do not appear. Calls of active or inactive are those of the source. Calls come from the whole dose curve; as a rule, active = well fitted inhibition curve with a large enough effect; inconclusive = small, poorly fitted or top-dose-only effect; inactive = flat fitted curve, though single readings scatter. Peptide text beside a SMILES is read from it.

What was measured:
Assay in all cases: qHTS profiling for inhibitors of Plasmodium falciparum proliferation (AID 504749); note: nearly all actives have a fitted effect of over 60% in size
Conditions in all cases: P. falciparum in erythrocytes, SYBR Green DNA, 72 h; series mostly up to 28.7 µM
FAB9 = tested on: FAB9
In short: (§1)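 Fluorescence of SYBR Green-bound parasite DNA, read at 485/535 nm, served as the growth measure. Infected erythrocytes were cultured with compound 72 h; artemisinin (0.29 uM) and DMSO wells defined the normalization range.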

GB4 = tested on: GB4
In short: as §1

HB3 = tested on: HB3
In short: as §1

ICS = tested on: ICS
In short: as §1

JCK = tested on: JCK
In short: as §1

N140 = tested on: N140
In short: as §1

P93_24 = tested on: P93_24
In short: as §1

P94_40 = tested on: P94_40
In short: as §1

PAD = tested on: PAD
In short: as §1

PC15 = tested on: PC15
In short: as §1

Measured: Potency
Potency is the fitted concentration of half-maximal effect.

COC(=O)CCC(=O)CN
inactive: all assays above

Cc1ccccc1
inactive: all assays above

CC(O)CO (stereo unspecified)
inactive: all assays above

CCCCC/C=C\C/C=C\CCCCCCCC(=O)O
inactive: all assays above

C[C@@H]1CCC2[C@@H](C)[C@@H](O)O[C@@H]3O[C@@]4(C)CC[C@@H]1[C@@]23OO4 (stereo partly specified)
active: FAB9 0.9 nM | GB4 1.9 nM | HB3 2.8 nM | ICS 1 nM | JCK 10000 nM | N140 1.6 nM | P93_24 1 nM | P94_40 1 nM | PAD 1.4 nM | PC15 0.9 nM

CC(=O)N[C@@H](CC(=O)O)C(=O)N[C@@H](CCC(=O)O)C(=O)O (Ac-Asp-Glu-OH)
inactive: all assays above

COc1ccc2c3c1O[C@H]1C[C@@H](O)C=C[C@@]31CCN(C)C2
inactive: all assays above

O=S(=O)(O)c1ccc2c(N=Nc3ccc(S(=O)(=O)O)c4ccccc34)c(O)c(S(=O)(=O)O)cc2c1
inactive: all assays above

CCNC(=O)[C@@H]1CCCN1C(=O)[C@H](CCCN=C(N)N)NC(=O)[C@H](CC(C)C)NC(=O)[C@@H](Cc1c[nH]c2ccccc12)NC(=O)[C@H](Cc1ccc(O)cc1)NC(=O)[C@H](CO)NC(=O)[C@H](Cc1c[nH]c2ccccc12)NC(=O)[C@H](Cc1cnc[nH]1)NC(=O)[C@@H]1CCC(=O)N1
active: FAB9 8910 nM | GB4 2390 nM | HB3 11200 nM | ICS 2240 nM | JCK 14100 nM | N140 4470 nM | P93_24 3160 nM | P94_40 7940 nM | PAD 2240 nM | PC15 3550 nM

O=S(=O)(O)O
inactive: all assays above

O=C(O)c1cc(O)c2c(c1)[O][Bi][O]2
inactive: all assays above

CC(C)(C)C(=O)OCOC(=O)[C@@H]1N2C(=O)[C@@H](N=CN3CCCCCC3)[C@H]2SC1(C)C
inactive: all assays above

O=C1C(=O)c2ncccc2-c2cccnc21
active: FAB9 7940 nM | GB4 849 nM | HB3 1000 nM | ICS 631 nM | JCK 10000 nM | N140 1260 nM | P93_24 891 nM | P94_40 794 nM | PAD 794 nM | PC15 891 nM

CC1=C(/C=C/C(C)=C/C=C/C(C)=C/C=C/C=C(C)/C=C/C=C(C)/C=C/C2=C(C)C(=O)CCC2(C)C)C(C)(C)CCC1=O
inactive: all assays above

O=C(O)CCC(=O)C(=O)O
inactive: all assays above

CC1(C)S[C@@H]2[C@H](NC(=O)[C@@H](NC(=O)N3CCNC3=O)c3ccccc3)C(=O)N2[C@H]1C(=O)O
inactive: all assays above

CCCCCCCC(=O)O
inactive: all assays above

C[C@H]1C[C@H]2[C@@H]3CCC4=CC(=O)C=C[C@]4(C)[C@@]3(F)[C@@H](O)C[C@]2(C)[C@@]1(O)C(=O)CO
inactive: all assays above

C#CCOc1ccc2c(C)cc(=O)oc2c1
inactive: all assays above

CCN(CC)Cc1cc(Nc2ccnc3cc(Cl)ccc23)ccc1O
active: FAB9 39.8 nM | GB4 40.5 nM | HB3 35.5 nM | ICS 39.8 nM | JCK 89.1 nM | N140 70.8 nM | P93_24 35.5 nM | P94_40 8.9 nM | PAD 31.6 nM | PC15 178 nM

CCCCCCCC/C=C\CCCCCCCC(=O)O
not listed: PC15
inactive: all other assays above

Nc1ncnc2c1ncn2[C@@H]1O[C@H](COP(=O)(O)OP(=O)(O)OP(=O)(O)O)[C@@H](O)[C@H]1O
inactive: all assays above

CCCC(=O)O[C@]1(C(=O)CCl)[C@H](C)C[C@@H]2[C@H]3CCC4=CC(=O)C=C[C@]4(C)[C@@]3(F)C(=O)C[C@@]21C
active: FAB9 7940 nM | GB4 2390 nM | HB3 2820 nM | ICS 3550 nM | JCK 10000 nM | N140 3160 nM | P93_24 3980 nM | P94_40 4470 nM | PAD 4470 nM | PC15 3550 nM

C=C1C(=CC=C2CCC[C@@]3(C)[C@@H]2CC[C@H]3[C@H](C)CCCC(C)C)C[C@@H](O)C[C@@H]1O
inactive: FAB9 | GB4 | JCK
active: HB3 12600 nM | ICS 12600 nM | N140 14100 nM

CCOC(C)=O
inactive: all assays above

CCCCCCCCCCCC[n+]1ccc2ccccc2c1
active: FAB9 1580 nM | GB4 338 nM | HB3 2510 nM | ICS 447 nM | JCK 12600 nM | N140 708 nM | P93_24 631 nM | P94_40 891 nM | PAD 2000 nM | PC15 2240 nM

COC(F)(F)C(Cl)Cl
inactive: all assays above

CC[N+](C)(C)Cc1ccccc1Br
inactive: all assays above

CCCCC(C)(O)C/C=C/[C@H]1[C@H](O)CC(=O)[C@@H]1CCCCCCC(=O)OC (stereo partly specified)
inactive: all assays above

CC(Cc1ccc(O)c(O)c1)C(C)Cc1ccc(O)c(O)c1 (stereo unspecified)
active: ICS 10000 nM
inactive: FAB9 | HB3 | JCK | N140

CCCCCCOc1ccc(C(=N)N(CCCC)CCCC)c2ccccc12
inactive: P93_24
active: GB4 10700 nM | ICS 2820 nM | P94_40 12600 nM | PC15 10000 nM

CC1(C)C(C=C(Cl)Cl)C1C(=O)OCc1cccc(Oc2ccccc2)c1 (stereo unspecified)
not listed: ICS
inactive: all other assays above

Oc1cc(O)c2c(c1)OC(c1ccc(O)c(O)c1)C(O)C2 (stereo unspecified)
not listed: GB4
inactive: all other assays above

NC(=O)c1ncn(C2OC(CO)C(O)C2O)n1 (stereo unspecified)
not listed: GB4
inactive: all other assays above

CC(=O)Oc1cc(C)c(OC(C)=O)c2ccccc12
active: GB4 7570 nM | ICS 6310 nM | P93_24 7940 nM | PC15 4470 nM

O=C(Nc1ccc(Br)cc1)c1cc(Br)c(Br)s1
inactive: FAB9 | PC15

CCCCCC(CC)COC(=O)CC(C(=O)OCC(CC)CCCC)S(=O)(=O)O (stereo unspecified)
not listed: GB4
inactive: all other assays above

O=C(COc1ccc(Cl)cc1)OCCNC12CC3CC(CC(C3)C1)C2
not listed: GB4
inactive: all other assays above
